Data on 35 molecules can be found in PubChem BioAssay (EPA / NIEHS).

Where “and” joins values, the source holds several entries; their conditions need not be identical. Equal values may be shown once. More than one record can exist for a structure, and the calls need not agree. Calls of active or inactive are those of the source. The calls were made as follows: active = hit-call score of the fitted dose curve at least 0.9, where 1 is the maximum; inactive = score below 0.9.

Read-out in the test: serum amyloid A (SAA), SAA1 (gene 6288)
In words: BSK_CASM3C_SAA: BioMAP Diversity Plus: CASM3C Assay for serum amyloid A (SAA) Biomarker Activity (AID 2283049).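 Also: SAA protein level quantified by ELISA.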 Conditions: primary human coronary artery smooth muscle cells; actives raise or lower the signal.
As to `C=C(C)C(=O)OCC(F)(F)C(F)(F)C(F)(F)C(F)(F)C(F)(F)C(F)(F)C(F)(F)F`, the result was inactive. Still for that read-out and setting: the entry for `Nc1ccc([N+](=O)[O-])cc1O` is “inactive”; for `FC(F)(F)C(F)(F)C(F)(F)C(F)(F)C(F)(F)C(F)(F)CCS` it is “inactive”. As for `O=S(=O)(OCC(F)F)C(F)(F)F`, the outcome was inactive.

Regarding `Cc1ccc(S(=O)(=O)OCC(F)(F)C(F)(F)C(F)(F)C(F)(F)C(F)(F)C(F)F)cc1`, the result was inactive. The same measure, in the same setting: the same measure for `N=C(N)C(F)(F)C(F)(F)C(F)(F)C(F)(F)C(F)(F)C(F)(F)C(F)(F)F`: “inactive”.

On to `CCCCOCCOCCOC(=O)CCCCC(=O)OCCOCCOCCCC`, for which the result was inactive.

For the molecule `OCCCC(F)(F)C(F)(F)C(F)(F)C(F)(F)C(F)(F)C(F)(F)C(F)(F)F`, the AC50 was 37.6 µM (active) and 22.7 µM (active). Take `FC(F)(F)C(F)(F)C(F)(F)C(F)(F)CCI`: the outcome was inactive.

Take `FC(F)(F)C(F)(F)C(F)(F)C(F)(F)C(F)(F)C(F)(F)C(F)(F)C(F)(F)F`: the result was inactive. Same read-out and setting: the entry for `FC(F)(Br)C(F)(F)C(F)(F)C(F)(F)C(F)(F)C(F)(F)Br` is “inactive”. On to `FC1CC(F)(F)C(F)(F)C1(F)F` (stereo unspecified), for which the result was inactive. As to `FC(F)(I)C(F)(F)C(F)(F)C(F)(F)I`, the concentration at half-maximal activity (AC50) was 47.5 µM (active) and 45 µM (active) and 47.6 µM (active). Turning to `OCC(F)(F)C(F)(F)C(F)(F)C(F)F`, the result was inactive. Consider `C=CC(=O)OCC(F)(F)C(F)(F)C(F)(F)C(F)(F)COC(=O)C=C`, for which the half-maximal activity concentration (AC50) is 22.9 µM (active) and 16.1 µM (active). With `C=C(C)C(=O)OCC(F)(F)C(F)(F)C(F)(F)F`, the result was inactive. As to `CCCCCCOC(=O)c1ccccc1O`, the result was inactive.

Take `FC(F)(F)C(F)(F)CNCC(F)(F)C(F)(F)F`: the outcome was inactive. The same measure, in the same setting: the same measure for `O=C(O)C(F)(F)C(F)(F)C(F)(F)C(F)(F)C(F)(F)C(F)(F)C(F)(F)C(F)(F)C(F)(F)C(F)F`: “inactive”. The same measure, in the same setting: the entry for `C=CC(F)(F)C(F)(F)C(F)(F)C(F)(F)C(F)(F)C(F)(F)C(F)(F)C(F)(F)C=C` is “inactive”; for `O=C(Cl)C(F)(F)C(F)(F)C(F)(F)C(F)(F)C(F)(F)C(F)(F)C(F)(F)C(F)(F)F` it is “inactive”; for `O=C(O)C(F)(F)C(F)(F)C(F)(F)C(F)(F)C(F)(F)C(F)(F)C(F)(F)C(F)(F)Cl` it is “inactive”. Consider `O=P(O)(O)OCCC(F)(F)C(F)(F)C(F)(F)C(F)(F)C(F)(F)C(F)(F)F`, for which the AC50 was 457 nM (active) and the result was inactive. In the case of `C#C[C@]1(O)CC[C@H]2[C@@H]3CCc4cc(OC)ccc4[C@H]3CC[C@@]21C`, the result was inactive. Same read-out and setting: the same measure for `CCCCC(CC)COP(=O)(O)OCC(CC)CCCC` (stereo unspecified): “inactive”.

In the case of `O=C(O)C(F)(F)C(F)(F)C(F)(F)C(F)(F)C(F)(F)C(F)(F)C(F)(F)C(F)(F)C(F)(F)C(F)(F)C(F)(F)C(F)(F)F`, the half-maximal activity concentration (AC50) is 2.34 µM (active) and 3.54 µM (active). Consider `C=C(C)C(=O)OCCC(F)(F)C(F)(F)C(F)(F)C(F)(F)C(F)(C(F)(F)F)C(F)(F)F`, for which the result was inactive. The same measure, in the same setting: the entry for `O=C(O)C(F)(F)C(F)(F)C(F)(F)C(F)(F)C(F)(F)C(F)(F)C(F)(F)C(F)(F)C(F)(F)C(F)(F)C(F)(F)C(F)(F)C(F)(F)F` is “inactive”; for `O=C(O)C(F)(OC(F)(F)C(F)(OC(F)(F)C(F)(F)C(F)(F)F)C(F)(F)F)C(F)(F)F` (stereo unspecified) it is “inactive”; for `CC(C)(C)C(=O)CC(=O)C(F)(F)C(F)(F)C(F)(F)F` it is “inactive”. Still for that read-out and setting: the same measure for `CCCCCCCCC(F)(F)C(F)(F)C(F)(F)C(F)(F)C(F)(F)C(F)(F)F`: “inactive”. As for `CCCCCCCCCCCCCCCC[N+](C)(C)Cc1ccccc1`, the AC50 was 2590 nM (active). On to `C=CC/C=C/C/C=C/C/C=C/C`, for which the outcome was inactive. With `O=C(O)C(F)(OC(F)(F)C(F)(OC(F)(F)C(F)(OC(F)(F)C(F)(F)C(F)(F)F)C(F)(F)F)C(F)(F)F)C(F)(F)F` (stereo unspecified), the outcome was inactive. Still for that read-out and setting: the same measure for `CS(C)(=O)=O`: “inactive”.

As a reminder, the AC50 is the concentration giving half of the maximal activity seen.
